Assay outcomes: PubChem BioAssay, National Center for Advancing Translational Sciences (NCATS)
Hits are enriched below; roughly 2.2% of the tested compounds scored in any of these assays.
aSyn rescue: inhibitors of alpha-synuclein toxicity in yeast | Potency, µM (doses to about 46.1 µM), without a hit: at the highest dose growth rescue (activation), most hits filed as activators | Yeast expressing alpha-synuclein, growth rescue, BacTiter-Glo, 24 h | hit rate 0.14% among 370,000; further: % of control where 0% means no effect; nearly all actives have a fitted effect of over 65% in size
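Rescue of yeast growth: cells expressing toxic alpha-synuclein, induced in galactose at OD600 0.02, incubated with compound 24 h at 30 C. ATP luminescence quantified growth; inhibitors of toxicity appear as activators.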
Mito fusion yeast: inhibitors of mitochondrial division or activators of mitochondrial fusion; S. cerevisiae fusion-defective mutant growth rescue, CellTiterGlo 48 h; hit rate 0.23% among 320,000; AID 485298; Potency, µM (highest dose often 46.1 µM), without a hit: at the highest dose growth rescue (activation), hits mostly activators; further: % of control where 0% means no effect; nearly all actives have a fitted effect of over 45% in size
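Compounds are tested for their ability to restore growth of mitochondrial fusion-defective yeast strains at non-permissive 37C in YPEG medium over 48 hours. Viability is quantified by luciferase luminescence.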
Abeta yeast res: restores growth of yeast expressing A-beta42 peptide; yeast expressing A-beta42, growth rescue, OD600, 48 h; response scale: 0% DMSO, 100% iron-clioquinol control; Potency, µM (top dose mostly 46.1 µM), hits mostly activators; hit rate 0.063% among 410,000; further: nearly all actives have a fitted effect of over 55% in size
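Yeast A-beta toxicity model in growth medium with pinned compounds, 48 h at 30 C; growth read as absorbance at 600 nm. Normalized to FeCl3/clioquinol equimolar mix (positive) and DMSO (negative).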
FUS suppressor: suppressors of FUS proteinopathy in yeast; Potency, µM (top dose mostly 76.6 µM), most hits filed as activators; S. cerevisiae FUS-expressing, growth rescue, OD600, 24 h; AID 1347120; hit rate 0.24% among 390,000;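 further: plate controls were DMSO vehicle for no effect and reference control for full effect; nearly all actives have a fitted effect of over 55% in size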
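Yeast FUS proteinopathy model; galactose-induced FUS (2%), starting OD 0.005. Cpds in dilution series, 24hr, 30C, 99% humidity. Abs 600 nm growth. Pos ctrl CP55940 (top 92uM final); neg ctrl DMSO.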
TDP43 rescue: TDP-43 toxicity inhibition in yeast | AID 652104 | TDP-43 expressing yeast growth rescue, BacTiter-Glo, 24 h | hit rate 1.8% among 410,000 | Potency, µM (top dose mostly 46.1 µM), without a hit: top-dose growth rescue (activation), actives largely listed as activators; further: % of control where 0% means no effect; nearly all actives have a fitted effect of over 50% in size
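Luminescence from BacTiter-Glo reports growth of TDP-43-expressing yeast after 24 hr at 30 deg C with compound. Cells were raffinose-pregrown to mid-log, then seeded in galactose medium at OD600=0.02.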
Numbers without * were called inactive; i = inactive; ? = inconclusive; nt = no result shown; ! = a repeat was not active; [ ] = dose if it differs, or a comment. The call rests on the fitted dose curve; in most records, active means well fitted curve in the direction sought with a large enough effect; inconclusive means small, poorly fitted or top-dose-only effect, or another doubt; inactive means no such curve, though single readings can be large; an effect the other way counts as inactive or inconclusive. Potency means the concentration at half of the fitted maximal effect.

SMILES | aSyn rescue | Mito fusion yeast | Abeta yeast res | FUS suppressor | TDP43 rescue
CCc1ccc2c(c1)NC(=O)C2(C)Cc1ccc(Cl)cc1 (stereo not drawn) | ? | nt | i | i | -12%
Cc1cc(C)cc(OCC(=O)N2CCC(c3nc4ccccc4o3)CC2)c1 | nt | nt | i | i | 22µM*
COc1cc(NC(=O)CC2C(=O)OCCN2Cc2ccccc2)cc(OC)c1 (stereo not drawn) | nt | nt | i | i | 25µM*
O=C(O)c1ccc(NCc2cccnc2)cc1 | 3% | -4% | i | i | -6%
Cc1ccc(C)c(CN2C(=O)c3ccccc3Sc3ccc(C(=O)NCc4ccc5c(c4)OCO5)cc32)c1 | -5% | nt | i | i | 20%
CCN(CC)S(=O)(=O)c1ccc(N2CCOCC2)c(NC(=O)c2ccc(C#N)cc2)c1 | 2% | -2% | i | 28µM* | 1%
O=C(Nc1nnc(-c2cccs2)o1)c1cccc(Oc2ccccc2)c1 | ? | 10% | i | i | 4µM*
Cc1c(NC(=O)c2ccc(Br)o2)cccc1-c1nc2ccccc2o1 | nt | nt | i | i | 17%
Cc1csc2ncc(C(=O)NCc3ccccc3Cl)c(=O)n12 | -1% | 1% | i | i | 22µM*
CC(C)C1OC2c3cccc4cccc(c34)C2N1c1ccccc1 (stereo not drawn) | 0% | 10% | i | i | 13µM*
Cc1cccn2c(=O)c3cc(C(=O)NC(C)C)n(C)c3nc12 | nt | nt | i | i | ?
Cc1nc(C(=O)Nc2cc(F)cc(Cl)c2)sc1C1(C)CC(c2ccccc2)=NO1 (stereo not drawn) | 1% | nt | i | ? | 13µM*
O=C(Nc1nonc1-c1ccc(Cl)cc1)c1ccccc1F | nt | nt | i | i | -10%
CCCCc1cc(=O)oc2c(C)c(OCC(=O)N3CCC(C(=O)O)(c4ccccc4)CC3)ccc12 | -10% | -5% | i | 28µM* | 12%
Cc1cc(C)c(S(=O)(=O)N2CCN(Cc3ccc4c(c3)OCO4)CC2)cc1C | nt | nt | ? | i | 17%
CC(=O)Nc1ccccc1NS(=O)(=O)c1ccccc1NO | 12% | nt | nt | nt | nt
COc1ccc(CCNC(=O)C(=O)NCC(c2ccco2)S(=O)(=O)c2cccs2)cc1 (stereo not drawn) | nt | nt | i | i | 2%
COc1cccc2c1C(=O)c1c(O)c3c(c(O)c1C2=O)C[C@@](O)(C(=O)CO)C[C@@H]3O[C@H]1C[C@H](N)[C@H](O)[C@H](C)O1 | 4.5µM* | -22% | i | i | ?
COc1ccc(S(=O)(=O)N(C)C[C@H]2Oc3ccc(NS(=O)(=O)c4ccc(F)cc4)cc3C(=O)N([C@H](C)CO)C[C@@H]2C)cc1 | 2% | nt | i | 32µM* | 28%
CC(C)C(=O)Nc1ccc(/C=C2\C=Cc3ccccc32)cc1 | 1% | nt | nt | nt | nt
COc1cccc(C(=O)N/N=C/C(Br)=C/c2ccccc2)c1 | 12% | -1% | i | i | 20µM*
Cn1cnnc1SCC(=O)Nc1sc2c(c1C(N)=O)CCC2 | 2% | -1% | i | 7.1µM* | 0%
Cc1ccc(-c2nc3ccc([N+](=O)[O-])cc3[nH]2)cc1 | 1% | 21% | i | i | 18µM*
CCOC(=O)c1ccc(NC2c3ccccc3C(=O)N2c2ccc(C)cn2)cc1 (stereo not drawn) | 4µM* | 0% | i | i | 0%
Nn1c(SCC(=O)NC2CCCCC2)nnc1-c1cc(-c2ccc(Cl)cc2)n[nH]1 | nt | nt | nt | i | nt
SMILES | aSyn rescue | Mito fusion yeast | Abeta yeast res | FUS suppressor | TDP43 rescue
CC(=O)c1ccc(N2CCN(C(=O)Nc3ccc(C(C)C)cc3)CC2)cc1 | -23% | 0% | i | i | 18µM*!
Cc1cc(N(C)Cc2ccccc2)n2nc(-c3ccc(C(C)(C)C)cc3)nc2n1 | nt | nt | i | ? | 16µM*
O=C(c1ccc(F)cc1)N1CCc2c([nH]c3ccccc23)C1c1ccc(Cl)cc1 (stereo not drawn) | nt | nt | i | i | -13%
CC(CNC(=O)CCn1c(=O)c2cccn2c2ccc(F)cc21)c1ccccc1 (stereo not drawn) | 4% | ? | i | i | 18%
O=C(NC1CCCCCC1)c1ccc(CS(=O)(=O)Cc2ccccc2F)o1 | 3% | 0% | i | i | 1%
CCOC(=O)c1cc(C#N)c(Oc2cccc(C(F)(F)F)c2)nc1-c1ccccc1 | 5% | 5% | i | i | 9%
Cc1cc(C=O)c(C)n1-c1ccc(N2CCCCC2)c([N+](=O)[O-])c1 | -6% | 1% | i | i | 18µM*
C[N+]1(CC(=O)c2ccc(Oc3ccc(C(=O)C[N+]4(C)CCOCC4)cc3)cc2)CCOCC1 | -15% | nt | nt | nt | nt
CCOC(=O)[C@]12CCC=C1N(Cc1ccccc1)C(=O)[C@H](CC(=O)NCC1CCCCC1)C2 | 6% | nt | i | i | 14%
COc1ccc(CNC(=O)Cn2c(=O)nc(-c3ccccc3)c3cc(Cl)ccc32)cc1OC | nt | nt | i | i | 0%
COc1cccc(C(C)(O)c2nc(-c3ccc(C)c(C)c3)cs2)c1 (stereo not drawn) | -14% | nt | i | i | 14µM*
CCOC(=O)NNc1ccccc1 | -4% | 1% | i | i | -19%
Cc1nn(C)c2c1c(C(F)(F)F)cc(=O)n2CC(=O)N1CCN(c2ccccc2F)CC1 | nt | nt | i | ? | 22µM*
NC(=O)CSc1nc2ccccc2n1Cc1ccccc1F | ? | -3% | i | i | 23%
O=C(c1ccccc1)N1CCN(c2ncnc3sc4c(c23)CCC4)CC1 | 11% | 9% | i | i | 22µM*
CC(C)(C)C(c1nc2ccccc2[nH]1)n1c(-c2cc(Cl)cc(Cl)c2)nc2ccccc21 (stereo not drawn) | -8% | nt | ? | i | 35µM*
NC(=O)N\N=C/C=C/C=C/c1ccc(F)cc1 | 1% | -4% | i | i | 21%
OC(c1cccc(Cl)c1)c1nc(-c2ccoc2)cs1 (stereo not drawn) | 21% | nt | i | i | 11%
CC(C)(C)NC(=O)COC(=O)CNC(=O)C1CCCCC1 | 2% | nt | nt | nt | nt
O=C(Nc1cccs1)OC1CC2CC1[C@H]1CCCCN1C2 (stereo partly drawn) | nt | nt | nt | i | nt
COc1ccc(-n2c(C)nc3c(cnn3-c3ccc(C)c(C)c3)c2=O)cc1Cl | nt | nt | i | i | 1%
Cc1ccc(N2CCN(C(=O)c3ccccc3Br)CC2)c(C)c1 | 6% | 25% | i[9.22 µM] | i | 16µM*
